Common to all, as to assay: NCI-60 one-dose screen, 48 h (100 = growth as untreated, 0 = no growth, -100 = all killed)
For one assay, the system named is EKVX NSCLC. Conditions: 10 µM unless noted.
The subject of the next assay is SN12C renal. Conditions: 10 µM unless noted.
In the next assay the test system is UO-31 renal. Conditions: 10 µM unless noted.
A further assay has as its system TK-10 renal. Particulars: 10 µM unless noted.
A further assay has as its system ACHN renal. Conditions: 10 µM unless noted.
A further assay concerns CAKI-1 renal. Conditions: 10 µM unless noted.
For the next assay, the system named is A498 renal. Conditions: 10 µM unless noted.
In another assay the test system is CCRF-CEM leukemia. Particulars: 10 µM unless noted.
For another assay, the system named is MOLT-4 leukemia. Conditions: 10 µM unless noted.
The subject of the next assay is SR leukemia. Particulars: 10 µM unless noted.
Another assay has as its system RPMI-8226 leukemia. Particulars: 10 µM unless noted.
A further assay has as its system OVCAR-8 ovarian. Conditions: 10 µM unless noted.
A further assay concerns OVCAR-5 ovarian. Particulars: 10 µM unless noted.
In the next assay the test system is OVCAR-4 ovarian. Particulars: 10 µM unless noted.
A further assay relates to SK-OV-3 ovarian. Particulars: 10 µM unless noted.
Another assay deals with IGROV1 ovarian. Particulars: 10 µM unless noted.
The subject of a further assay is OVCAR-3 ovarian. Particulars: 10 µM unless noted.
The subject of another assay is HS 578T breast. Conditions: 10 µM.
For another assay, the system named is NCI/ADR-RES ovarian. Particulars: 10 µM unless noted.

The panel holds about 83,000 compounds, 20% with a hit somewhere; the sample as a whole holds those more often.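 96-well plates, one dose, 48 hours. Percent growth reported; active if below 10.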 Unmarked numbers belong to inactive results. Active and inactive are the calls of the source.

`O=S1(=O)OC(c2ccc(O)c(Cl)c2)(c2ccc(O)c(Cl)c2)c2ccccc21`: the growth in the assay on EKVX NSCLC is 112%; in the assay with SN12C renal it was 97%; in the assay on UO-31 renal, 66.2%; in the assay with TK-10 renal it was 100%; with ACHN renal, 96.9%; in the assay with CAKI-1 renal it was 90.2%. In addition, the growth was 90.3% with A498 renal; 102% in the assay on CCRF-CEM leukemia; 109% in the assay with MOLT-4 leukemia; 112% in the assay with SR leukemia; 104% in the assay on RPMI-8226 leukemia; 87.5% with OVCAR-8 ovarian. Also, the growth with OVCAR-5 ovarian is 96.5%; with OVCAR-4 ovarian, 99.8%; in the assay with SK-OV-3 ovarian, 101%; in the assay on IGROV1 ovarian, 91.2%; in the assay on OVCAR-3 ovarian, 116%; in the assay on HS 578T breast it was 97%. For the same molecule, the growth with NCI/ADR-RES ovarian was 105%.
With `CNC(=O)c1cc(Oc2cccc3nc(Nc4ccc(Oc5ccccc5)cc4)ccc23)ccn1`, the growth with EKVX NSCLC was 62.2%; in the assay on SN12C renal, 81.3%; in the assay with UO-31 renal it was 57.9%; with TK-10 renal, 78.5%; in the assay on ACHN renal it was 81.1%; with CAKI-1 renal, 67.5%. For the same molecule, the growth in the assay with A498 renal was 73.8%; in the assay on CCRF-CEM leukemia it was 69.5%; with MOLT-4 leukemia, 42.7%; in the assay with SR leukemia, 30.2%; in the assay with RPMI-8226 leukemia, 47.9%; in the assay with OVCAR-8 ovarian it was 75.8%. The growth is 83.4% with OVCAR-5 ovarian; 52.1% in the assay on OVCAR-4 ovarian; 87.1% in the assay on SK-OV-3 ovarian; 92.4% in the assay on IGROV1 ovarian; 72.7% in the assay with OVCAR-3 ovarian; 81.9% in the assay with HS 578T breast. The growth in the assay on NCI/ADR-RES ovarian is 72.6%.
Turning to `O=[N+]([O-])c1cc(Br)cc2c1[nH]c1ccc(Br)cc12`, the growth with EKVX NSCLC was 60.2%; with SN12C renal, 82.7%; in the assay with UO-31 renal it was 25.5%; in the assay on TK-10 renal, 52.8%; with ACHN renal it was 32.9%; with CAKI-1 renal, 51.4%. In addition, the growth is 76.2% in the assay with A498 renal; 65.2% with CCRF-CEM leukemia; 77.1% with MOLT-4 leukemia; 77.2% with SR leukemia; 78.2% in the assay on RPMI-8226 leukemia; 57.7% in the assay with OVCAR-8 ovarian. Also, the growth in the assay with OVCAR-5 ovarian is 80.4%; with OVCAR-4 ovarian it was -26.5% (active); with SK-OV-3 ovarian, 34.5%; in the assay on IGROV1 ovarian, 36.6%; in the assay with OVCAR-3 ovarian, 43.3%; in the assay with HS 578T breast, 65.4%. Also, the growth in the assay on NCI/ADR-RES ovarian is 70.4%.
With `COc1cc2cc(NCc3ccc(F)cc3)nc(C)c2cc1OC`, the growth is 78.7% in the assay on EKVX NSCLC; 51% in the assay with SN12C renal; 49.6% with UO-31 renal; 46.7% with TK-10 renal; 60.4% in the assay on ACHN renal; 67% in the assay with CAKI-1 renal. Also, the growth in the assay with A498 renal is 27.4%; in the assay with CCRF-CEM leukemia, 41.9%; with MOLT-4 leukemia it was 35.2%; with SR leukemia it was 22.2%; in the assay on RPMI-8226 leukemia, 14.2%; in the assay on OVCAR-8 ovarian, 51%. Besides, the growth in the assay with OVCAR-5 ovarian is 53.4%; with OVCAR-4 ovarian, 96.7%; in the assay on SK-OV-3 ovarian, 75.3%; with IGROV1 ovarian it was 59.1%; with OVCAR-3 ovarian, 68.2%; in the assay with HS 578T breast, 75.8%. The growth in the assay with NCI/ADR-RES ovarian is 44.4%.
Consider `CC(=O)CC1CCCC1c1ccc2ccccc2c1` (configuration not stated), for which the growth in the assay with EKVX NSCLC is 102%; in the assay on SN12C renal, 105%; in the assay with UO-31 renal it was 84.7%; in the assay on TK-10 renal it was 91.5%; in the assay on ACHN renal, 101%; in the assay with CAKI-1 renal, 98.6%. Moreover, the growth in the assay on A498 renal is 97.6%; with CCRF-CEM leukemia, 97.6%; in the assay on MOLT-4 leukemia, 99.2%; with SR leukemia it was 104%; with RPMI-8226 leukemia it was 103%; in the assay on OVCAR-8 ovarian, 100%. For the same molecule, the growth with OVCAR-5 ovarian is 97.2%; in the assay with OVCAR-4 ovarian it was 112%; in the assay on SK-OV-3 ovarian, 101%; in the assay on IGROV1 ovarian, 101%; with OVCAR-3 ovarian it was 105%; in the assay on HS 578T breast it was 100%. Further, the growth in the assay with NCI/ADR-RES ovarian is 102%.
Take `O=C1CCC(=O)CC1`: the growth with EKVX NSCLC is 98.8%; in the assay on SN12C renal, 90%; in the assay with UO-31 renal it was 86.4%; in the assay on TK-10 renal, 96.4%; in the assay on ACHN renal, 109%; in the assay with CAKI-1 renal it was 96.5%. The growth in the assay on A498 renal was 104%; in the assay on CCRF-CEM leukemia it was 98.1%; in the assay on MOLT-4 leukemia it was 101%; in the assay with SR leukemia, 97.4%; in the assay on RPMI-8226 leukemia it was 110%; with OVCAR-8 ovarian, 101%. Besides, the growth was 92.3% with OVCAR-5 ovarian; 113% in the assay on OVCAR-4 ovarian; 112% with SK-OV-3 ovarian; 96.3% with IGROV1 ovarian; 117% in the assay on OVCAR-3 ovarian; 103% in the assay on HS 578T breast. In the assay with NCI/ADR-RES ovarian, the growth is 104%.
Regarding `Ic1ccccc1-c1ccccc1`, the growth with EKVX NSCLC is 120%; in the assay with SN12C renal, 101%; with UO-31 renal, 85.5%; with TK-10 renal it was 106%; in the assay on ACHN renal it was 109%; in the assay on CAKI-1 renal, 111%. For the same molecule, the growth in the assay on A498 renal was 89.8%; in the assay with CCRF-CEM leukemia, 90.1%; in the assay with MOLT-4 leukemia, 101%; in the assay on SR leukemia it was 102%; in the assay on RPMI-8226 leukemia, 103%; with OVCAR-8 ovarian, 110%. Also, the growth is 114% with OVCAR-5 ovarian; 109% in the assay on OVCAR-4 ovarian; 111% in the assay on SK-OV-3 ovarian; 117% in the assay with IGROV1 ovarian; 111% in the assay with OVCAR-3 ovarian; 102% in the assay on HS 578T breast. The growth in the assay with NCI/ADR-RES ovarian is 110%.
With `CCN(CC)c1cc2oc3cc(N)cc(=N)c-3nc2cc1C`, the growth in the assay with EKVX NSCLC is 50.5%; with SN12C renal, 31.1%; in the assay on UO-31 renal, 67.9%; with TK-10 renal, 13.2%; with ACHN renal it was 17.6%; in the assay with CAKI-1 renal, 42.5%. Further, the growth is 82% in the assay with A498 renal; 15.3% with CCRF-CEM leukemia; 29.1% in the assay with MOLT-4 leukemia; 30.4% with SR leukemia; 43.4% with RPMI-8226 leukemia; 2.1% (active) with OVCAR-8 ovarian. Further, the growth in the assay on OVCAR-5 ovarian was 32.3%; in the assay on OVCAR-4 ovarian, -6.55% (active); in the assay on SK-OV-3 ovarian, 103%; in the assay with IGROV1 ovarian, 50.9%; in the assay with OVCAR-3 ovarian it was 24.7%; in the assay on HS 578T breast, 37.4%. Moreover, in the assay on NCI/ADR-RES ovarian, the growth was 1.37% (active).

These data come from PubChem BioAssay (NCI).
